Compounds with a hit are over-represented: about 10% of the library has one in this group of screens.
HP1b chromo inh: blocks HP1-beta chromodomain binding to methylated histone tails; AlphaScreen HP1-beta / biotin-H3K9me3 peptide binding; AID 540317; 390,000 compounds, 0.56% hits; Potency, µM (titrated, usually from 114 µM), for the others: at the highest dose activity change, negative = inhibition, actives largely listed as inhibitors; further: nearly all actives have a fitted effect of over 70% in size
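Compound inhibition of the preformed complex between 50 nM HP1-beta and 50 nM biotinylated H3K9me3 peptide was read by AlphaScreen. Buffer was PBS pH 7.4 with 0.01% Tween-20. Incubations ran 30 min at room temperature, with 10 ug/mL donor/acceptor beads.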
GLS inh: inhibitors of human glutaminase (GLS). O94925. GLS enzymatic activity, qHTS titration. Potency, µM (titrated, usually from 45.5 µM), inactives show top-dose activity change, negative = inhibition, actives largely listed as inhibitors. 410,000 compounds, 0.21% hits; further: on the % scale 0 is the no-effect control and ±100 the full control effect
Target sequence (O94925 whole entry, looked up): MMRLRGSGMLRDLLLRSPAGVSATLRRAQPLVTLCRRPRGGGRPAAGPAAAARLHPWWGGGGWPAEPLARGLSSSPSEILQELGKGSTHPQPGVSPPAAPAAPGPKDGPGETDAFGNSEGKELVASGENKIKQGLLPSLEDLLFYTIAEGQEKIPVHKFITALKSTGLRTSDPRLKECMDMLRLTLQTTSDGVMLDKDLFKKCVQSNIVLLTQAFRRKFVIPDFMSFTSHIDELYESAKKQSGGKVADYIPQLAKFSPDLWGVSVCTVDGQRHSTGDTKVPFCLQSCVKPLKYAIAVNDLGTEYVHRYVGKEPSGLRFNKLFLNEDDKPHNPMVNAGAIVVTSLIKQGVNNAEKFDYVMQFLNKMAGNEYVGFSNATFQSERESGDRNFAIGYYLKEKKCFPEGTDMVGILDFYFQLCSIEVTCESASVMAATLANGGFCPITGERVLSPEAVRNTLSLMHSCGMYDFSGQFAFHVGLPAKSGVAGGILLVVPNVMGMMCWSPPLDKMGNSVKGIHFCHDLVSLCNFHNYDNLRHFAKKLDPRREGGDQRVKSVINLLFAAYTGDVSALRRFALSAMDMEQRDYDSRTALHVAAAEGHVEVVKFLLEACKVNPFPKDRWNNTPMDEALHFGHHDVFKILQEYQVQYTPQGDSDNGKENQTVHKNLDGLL
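hKGA; 45 mM KH2PO4 pH 8.2 + 0.02% Tween-20; cpd via pin tool; 1 mM Gln soln; GluOx/HRP/Amplex Red; RT 30 min; fluor. t0 & final.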
G9a block: G9a (human) methyltransferase inhibition; G9a H3K9 monomethylation, AlphaScreen, 2 h; AID 504332; Potency, µM (highest dose often 102 µM), for the others: at the highest dose activity, negative = inhibition, usual class: inhibitors; 350,000 compounds, 8.8% hits; further: on the % scale 0 is the no-effect control and ±100 the full control effect; nearly all actives have a fitted effect of over 75% in size
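G9a (20 nM) was preincubated 15 min with compound, then reacted 2 h at room temperature with 500 nM biotin-H3K9 peptide and 20 µM SAM. Monomethyl-H3K9 detected by AlphaScreen using anti-H3K9me1 antibody.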
BAZ2B inh: BAZ2B (human) inhibition | AlphaScreen BAZ2B-H3K14Ac peptide displacement | Potency, µM (doses to about 114 µM), for inactives: top-dose activity change, negative = inhibition, usual class: inhibitors | 360,000 compounds, 4.4% hits; further: on the % scale 0 is the no-effect control and ±100 the full control effect; nearly all actives have a fitted effect of over 60% in size
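AlphaScreen luminescence quantifies BAZ2B engagement of H3K14Ac peptide; the protein and biotinylated peptide are both at 50 nM final, buffer PBS pH 7.4 with 0.01% Tween-20, all steps at room temperature.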
L3MBTL1 block: blocks human L3MBTL1. AlphaScreen L3MBTL1–H3K9me1 peptide binding. Potency, µM (doses to about 57.1 µM), for inactives: top-dose activity, negative = inhibition, actives largely listed as inhibitors. AID 485360. 230,000 compounds, 0.66% hits; further: on the % scale 0 is the no-effect control and ±100 the full control effect; nearly all actives have a fitted effect of over 60% in size
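L3MBTL1 50 nM + b-AHA-H3(1-15)K9me1 75 nM, 30 min RT; compound added, 30 min RT; streptavidin donor/Ni-chelate acceptor beads 10 ug/mL each final, 30 min RT dark; AlphaScreen read.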
JMJD2A Tudor inh: inhibitors of human JMJD2A Tudor domain | AlphaScreen JMJD2A-Tudor / H3K4me3 peptide binding | Potency, µM (doses to about 114 µM), for the others: at the top dose activity change, negative = inhibition, hits mostly inhibitors | AID 504339 | O75164 | 390,000 compounds, 4.4% hits; further: on the % scale 0 is the no-effect control and ±100 the full control effect; nearly all actives have a fitted effect of over 50% in size
Active calls of the source: *; ? = inconclusive; / = no result shown; [ ] = another dose, or the depositor's remark. The call rests on the fitted dose curve; in most records, active means well fitted curve in the direction sought with a large enough effect; inconclusive means small, poorly fitted or top-dose-only effect, or another doubt; inactive means no such curve, though single readings can be large; an effect the other way counts as inactive or inconclusive. Potency means the concentration at half of the fitted maximal effect.

SMILES	HP1b chromo inh	GLS inh	G9a block	BAZ2B inh	L3MBTL1 block	JMJD2A Tudor inh
Cc1ccc(NC(=O)CN2CCN(C)CC2)cc1S(=O)(=O)N1CCOCC1	23%	8%	?	-3%	5%	-16%
COc1cccc(C(=O)n2nc(-c3cccnc3)nc2NCc2ccc(F)cc2)c1	39%	-9%	-2%[59 µM]	2%	/	-14%
COc1cccc(-c2nnc(NC(=O)c3ccc4ncsc4c3)o2)c1	25%	1%	?	79µM*	24%	-20%
CC1=C(C(=O)OC(C)C)C(c2ccc(Cl)cc2)n2c(sc(=Cc3ccc(OCC(=O)O)cc3)c2=O)=N1 (stereo not given)	/	7.1µM*	/	/	/	/
CC(C)OCCCn1c(=O)c2ccccc2n2c(CCC(=O)O)nnc12	16%	2%	2%	-35%	/	-11%
CCOc1ccc(OCC)c(NS(=O)(=O)c2cc(-c3cc(C)no3)ccc2C)c1	23%	3%	-14%[59 µM]	-1%	/	-27%
O=C(CN1CCN(Cc2ccccc2)CC1)N/N=C/c1ccco1	51%	-4%	9%	12%	-7%	-2%
C#CCOCCOCCOCCNc1nc(N2CCN(C(=O)[C@H]([C@@H](C)CC)n3cc(CCCN=C(N)N)nn3)CC2)nc(N2CCN(C(=O)[C@H](CCCCN)n3cc(CCC(=O)O)nn3)CC2)n1	57%	2%	50µM*	-36%	4%	-14%
COc1cc(/C=C2\SC(=O)N(c3cccc(Cl)c3)C2=O)cc([N+](=O)[O-])c1O	?	?	/	8.9µM*	-17%	4µM*
CN(Cc1ccccc1)CC(O)COc1ccc(CNCc2nccn2C)cc1 (stereo not given)	14%	3%	/	56µM*	-22%	-15%[11.4 µM]
COc1cc(/C=C2\C(=N)N3N=C(S(C)(=O)=O)SC3=NC2=O)ccc1OC(=O)c1ccco1	-12%[57 µM]	5%	45µM*	50µM*	/	?
CC(=O)c1cccc(NCC(=O)c2ccc(C)c([N+](=O)[O-])c2)c1	74%	1%	35µM*	-21%	/	-28%
O=c1oc2ccccc2nc1/C=C(O)/C=C/c1ccc(F)cc1	21%	3%	45µM*	50µM*	?	?
CC(C)(C)c1csc(NC(=O)Cc2cccs2)n1	20%	-17%	50µM*	50µM*	-18%	-11%
Cc1ccc(/C=C/C(=O)N2CCN(S(=O)(=O)c3c(C)c(C)cc(C)c3C)CC2)o1	?	-12%	7.9µM*	?	-16%	79µM*
Cc1nc(NC(=O)C23CC4CC(CC(C4)C2)C3)sc1Cc1ccc2c(c1)OCO2	-2%	12%	35µM*	-36%	-1%	?
Cc1cc(-c2ccc(S(=O)(=O)Nc3cc(Cl)ccc3C)s2)on1	47%	-1%	7%[59 µM]	5%	/	-7%
O=c1c2cnn(-c3ccc(Cl)cc3)c2ncn1Cc1ccc(Cl)cc1Cl	20%	-2%	8%[59 µM]	-1%	/	-2%
O=C(CSc1nnc(-c2ccc(O)cc2)o1)NNC(=O)c1ccncc1	8%	0%	18µM*	?	/	?
O=C(C1CCN(Cc2cc(Cl)ccc2O)CC1)N1CCN(Cc2ccccc2)CC1	?	23%	?	?	6%	3.5µM*
Cc1ccc(OCC(=O)Nc2cccc(OCc3cc(=O)n4cccc(C)c4n3)c2)cc1C	26%[57 µM]	?	18%[59 µM]	11%	/	-22%
COc1ccc(CNC(=O)c2ccc3c(c2)N(Cc2c(F)cccc2Cl)C(=O)CS3)cc1	60%	6%	1%[59 µM]	4%	/	-2%
COc1ccc(/C=N/NC(=O)c2nnn(-c3nonc3N)c2-c2cccc(OC)c2)cc1	34%	5%	21%	-26%	/	-30%
CC(C)(C)c1cc(C(=S)N2CCN(CCO)CC2)cc(C(C)(C)C)c1O	?	-22%	?	-38%	-3%[11.4 µM]	?
COc1cccc2cc(C(=O)C3=C(O)C(=O)N(CCN4CCOCC4)C3c3ccc(C(C)(C)C)cc3)oc12 (stereo not given)	-10%	-5%	32µM*	-29%	/	56µM*
SMILES	HP1b chromo inh	GLS inh	G9a block	BAZ2B inh	L3MBTL1 block	JMJD2A Tudor inh
Cc1ccc(N2CCN(C(=O)c3c(C)oc4nc(C)nc(N5CCCC5)c34)CC2)c(C)c1	28%	7%	-28%[59 µM]	2%[57.1 µM]	/	-14%
COCCn1c(=O)c(-c2cccs2)nc2cnc(Oc3ccccc3)nc21	/	/	-5%[0.501 µM]	/	/	/
Cc1nc2c(nnn2Cc2ccccc2)c(=O)[nH]1	?	?	?	/	/	8.9µM*
CN1CCC(N(C)S(=O)(=O)c2ccc(NC(=O)COc3ccc(F)cc3)cc2)CC1	3%	2%	11µM*	?	?	-20%
N#C/C(=N\Nc1ccc(S(=O)(=O)N2CCOCC2)cc1)C(N)=S	?	?	0.56µM*	?	-12%	?
COc1ccc(C2=NN(C(=O)c3ccccc3)C(c3ccc(OC)c(OC)c3)C2)c(O)c1 (stereo not given)	-7%	?	71µM*	-26%	/	-33%
CCOC(=O)c1ccc(N=c2sc(C(=O)OC)cc(=O)n2CCCN2CCOCC2)cc1	-8%	5%	50µM*	50µM*	/	?
Cc1ccc(CN2CCc3[nH]c(=S)[nH]c(=O)c3C2)cc1	19%[57 µM]	-8%	?	-13%	/	-12%
COc1ccc(N)c2c1C(=O)c1ccccc1C2=O	45µM*	-2%	25µM*	32µM*	-26%	45µM*
Cc1cccc(NC(=O)CSc2nc(C)cc(C)c2C(=O)Nc2ccc(Cl)cc2)c1	39%	5%	4%[59 µM]	-1%	/	5%
Oc1ccc2ccccc2c1CNc1ccc(Br)cc1	-15%	18%	5µM*	40µM*	/	?
O=C(/C(=C(\[O-])c1ccccc1)[n+]1ccc2ccccc2c1)c1ccccc1	24%	11%	-16%[59 µM]	-31%	-8%	-15%
O=C(CC1N=C2c3ccccc3N=C(SCC(=O)Nc3cccc(C(F)(F)F)c3)N2C1=O)NCc1cccs1 (stereo not given)	27%	-17%	2%[59 µM]	-2%	/	-16%
N#Cc1cc2c([nH]c1=O)CCCC2	48%	-12%	-13%[59 µM]	-6%	/	3%
Cc1cccc(C(=O)NNc2ncnc3c2cnn3-c2ccc(C)c(Cl)c2)c1	11%	-17%	5%[59 µM]	0%	/	-22%
O=c1c(-c2ccccc2)nc2cnc(N3CCOCC3)nc2n1Cc1cccs1	/	/	3%[0.501 µM]	/	/	/
N#CC1=C(N)NC(SCC(=O)c2ccccc2)=C(C#N)C12CCCC2	2%	4%	50µM*	?	-3%	?

Source: PubChem BioAssay (National Center for Advancing Translational Sciences (NCATS))
